PubChem BioAssay (Tox21)
Several values for one entry are separate records, joined by “and”; a condition that tells them apart may be missing. Equal entries are not always repeated. Records with an inconclusive call do not appear. Some structures have more than one record in an assay (separate samples or runs), and their calls can disagree. Activity calls are given as the source filed them. Unless noted, calls follow the shape of the full dose curve.

Legend:
[1] = Nuclear factor erythroid 2-related factor 2/antioxidant responsive element (Nrf2/ARE) small molecule agonists: qHTS cell viability counter screen in human keratinocytes (AID 1919968; active = well fitted curve in the direction sought with a large enough effect in the repeat runs; an effect the other way counts as inactive or inconclusive; also: nearly all actives have a fitted effect of over 55% in size)
Procedure, shortened: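 CellTiter-Fluor fluorescence, read 1 h after reagent, gave viability in the same wells as the ARE-luciferase assay. KeratinoSens cells (1,500/well) had 23 h compound exposure at 37 C/5% CO2 following 5 h plating.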

[2] = Nuclear factor erythroid 2-related factor 2/antioxidant responsive element (Nrf2/ARE) small molecule agonists: luciferase reporter gene qHTS assay in human keratinocytes (AID 1919969); also: nearly all actives have a fitted effect of over 35% in size; also: potency is read from the fitted curve at half-maximal effect
[3] = target: Gonadotropin-releasing hormone receptor (Homo sapiens) (UniProt P30968); test: Human gonadotropin-releasing hormone receptor (GnRHR) small molecule agonists, calcium flux assay in GnRHR-HEK293 cells (AID 1920063); also: nearly all actives have a fitted effect of over 35% in size
Chain of Gonadotropin-releasing hormone receptor (Homo sapiens) (P30968 whole entry, looked up): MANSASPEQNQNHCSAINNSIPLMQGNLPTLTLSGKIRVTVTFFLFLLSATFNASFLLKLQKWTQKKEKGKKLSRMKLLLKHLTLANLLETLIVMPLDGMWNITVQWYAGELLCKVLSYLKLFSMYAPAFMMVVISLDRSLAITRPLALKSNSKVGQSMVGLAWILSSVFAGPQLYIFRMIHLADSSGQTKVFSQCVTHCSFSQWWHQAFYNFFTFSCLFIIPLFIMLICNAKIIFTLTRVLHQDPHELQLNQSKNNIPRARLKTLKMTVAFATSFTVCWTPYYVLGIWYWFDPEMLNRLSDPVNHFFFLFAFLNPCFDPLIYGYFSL
Procedure, shortened: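 Agonist mode: compounds at 15 concentrations, in triplicate, went onto calcium dye-loaded GnRHR-HEK293 cells. Intracellular calcium was then followed as 480/540 nm fluorescence at 1 s intervals over 3 min.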

[4] = target: KiSS-1 receptor (Homo sapiens) (UniProt Q969F8); test: Human kisspeptin (KISS1R) small molecule agonists, calcium flux assay in KISS1R-HEK293 cells (AID 1920064; active = well fitted curve in the direction sought with a large enough effect in the repeat runs; an effect the other way counts as inactive or inconclusive)
Chain of KiSS-1 receptor (Homo sapiens) (Q969F8 whole entry, looked up): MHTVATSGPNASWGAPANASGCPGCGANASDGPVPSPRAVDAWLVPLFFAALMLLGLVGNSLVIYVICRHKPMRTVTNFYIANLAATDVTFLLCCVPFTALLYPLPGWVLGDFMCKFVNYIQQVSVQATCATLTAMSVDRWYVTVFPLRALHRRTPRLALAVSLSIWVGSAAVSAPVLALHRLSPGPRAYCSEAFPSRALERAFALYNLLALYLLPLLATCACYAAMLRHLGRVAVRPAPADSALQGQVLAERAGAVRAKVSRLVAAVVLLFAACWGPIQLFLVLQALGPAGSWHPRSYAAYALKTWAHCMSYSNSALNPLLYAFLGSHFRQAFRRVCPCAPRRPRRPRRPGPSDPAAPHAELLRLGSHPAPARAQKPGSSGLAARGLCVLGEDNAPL
Procedure, shortened: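 Agonist mode: intracellular calcium rise tracked at 1 s intervals over 3 min (480/540 nm) immediately after compound addition to dye-loaded KISS1R-HEK293 stable cells. Each compound tested at 15 concentrations in triplicate.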

[5] = G protein-coupled receptor (GPCR) small molecule agonists, calcium flux assay: HEK293 wild type cell line counter screen (AID 1920065)
Procedure, shortened: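 Calcium flux counter screen: compound added in agonist mode at 15 concentrations in triplicate to dye-loaded parental HEK293 cells. Fluorescence (480/540) read kinetically for 3 min; ATP served as positive control.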

[6] = p53 small molecule agonists, cell-based qHTS assay with human liver microsomes (AID 1963577);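 also: p53 response element beta-lactamase reporter cells with liver microsomes plus NADPH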
Procedure, shortened: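 With metabolic activation: human liver microsomes (0.5 mg/mL final) plus NADPH (0.5 mg/mL final) added alongside compounds to p53RE-bla cells; 16 h 37 C exposure; beta-lactamase read by LiveBLAzer fluorescence.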

[7] = p53 small molecule agonists, cell-based qHTS assay with rat liver microsomes (AID 1963578)
Procedure, shortened: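 Metabolic activation by rat liver microsomes and NADPH, each 0.5 mg/mL final, added right after compounds to p53RE-bla reporter cells (4,000/well, plated 5 h earlier). 16 h at 37 C, then LiveBLAzer substrate for 2 h at room temperature in the dark; fluorescence read-out.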

[8] = p53 small molecule agonists, cell-based qHTS assay with human liver microsomes: qHTS cell viability counter screen (AID 1963579); also: nearly all actives have a fitted effect of over 45% in size
Procedure, shortened: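 Metabolic activation used human liver microsomes and NADPH, both 0.5 mg/mL final, over 16 hours at 37 C on p53RE-bla cells (4,000/well). Cytotoxicity measured by CellTiter-Glo luminescence, 30 min at room temperature.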

[9] = p53 small molecule agonists, cell-based qHTS assay with rat liver microsomes: qHTS cell viability counter screen (AID 1963580); also: nearly all actives have a fitted effect of over 45% in size
Procedure, shortened: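 Cytotoxicity counter screen: intracellular ATP read by CellTiter-Glo luminescence in the p53 reporter wells. HCT-116 p53RE-bla cells were treated for 16 h at 37 C alongside rat liver microsomes and NADPH, each 0.5 mg/mL final.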

[10] = p53 small molecule agonists, cell-based qHTS assay (AID 1963582; active = well fitted activation curve with a large enough effect in the signal ratio in the repeat runs, not every such curve was filed as active; the % refers to the signal ratio)
Procedure, shortened: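 Read-out is beta-lactamase FRET fluorescence after 2 h at room temperature with LiveBLAzer B/G substrate. p53 response element-bla cells were treated 16 h at 37 C with compounds in DMSO, added 5 h after seeding.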

[11] = target: 5-hydroxytryptamine receptor 2A (Homo sapiens) (UniProt P28223); test: 5-hydroxytryptamine receptor 2A (HTR2A) small molecule antagonists, cell-based qHTS assay (AID 1963586); also: nearly all actives have a fitted effect of over 45% in size
Chain of 5-hydroxytryptamine receptor 2A (Homo sapiens) (P28223 whole entry, looked up): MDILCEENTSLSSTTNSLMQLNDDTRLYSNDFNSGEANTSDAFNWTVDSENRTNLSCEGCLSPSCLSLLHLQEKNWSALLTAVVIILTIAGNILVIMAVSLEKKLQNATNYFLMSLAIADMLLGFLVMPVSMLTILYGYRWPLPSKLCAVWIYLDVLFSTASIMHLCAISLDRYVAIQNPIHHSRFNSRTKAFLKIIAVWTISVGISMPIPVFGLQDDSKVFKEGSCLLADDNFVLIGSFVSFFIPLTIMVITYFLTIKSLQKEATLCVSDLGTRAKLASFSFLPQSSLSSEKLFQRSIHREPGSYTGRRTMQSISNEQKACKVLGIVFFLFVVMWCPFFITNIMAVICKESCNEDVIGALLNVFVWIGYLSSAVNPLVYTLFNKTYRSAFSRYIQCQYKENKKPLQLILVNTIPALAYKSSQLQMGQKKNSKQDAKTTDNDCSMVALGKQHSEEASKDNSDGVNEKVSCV
Procedure, shortened: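 CHO cells stably expressing human HTR2A were plated for 18 h at 37 C, then loaded with calcium dye for 1 h. Compounds were preincubated 5 min at room temperature before DOI (4 nM solution) was added. Kinetic fluorescence was read for 3 min.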

[12] = target: 5-hydroxytryptamine receptor 2A (Homo sapiens) (UniProt P28223); test: 5-hydroxytryptamine receptor 2A (HTR2A) small molecule agonists, cell-based qHTS assay (AID 1963587); also: nearly all actives have a fitted effect of over 30% in size
Procedure, shortened: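 Kinetic calcium-flux fluorescence (2 min, 1 sec intervals) after compound addition in agonist mode. HTR2A-CHO cells were cultured 18 h, then dye-loaded 1 h at 37 C.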

[13] = target: Muscarinic acetylcholine receptor M1 (Homo sapiens) (UniProt P11229); test: Cholinergic receptor muscarinic 1 (CHRM1) small molecule antagonists, cell-based qHTS assay (AID 1963588); also: nearly all actives have a fitted effect of over 40% in size
Chain of Muscarinic acetylcholine receptor M1 (Homo sapiens) (P11229 whole entry, looked up): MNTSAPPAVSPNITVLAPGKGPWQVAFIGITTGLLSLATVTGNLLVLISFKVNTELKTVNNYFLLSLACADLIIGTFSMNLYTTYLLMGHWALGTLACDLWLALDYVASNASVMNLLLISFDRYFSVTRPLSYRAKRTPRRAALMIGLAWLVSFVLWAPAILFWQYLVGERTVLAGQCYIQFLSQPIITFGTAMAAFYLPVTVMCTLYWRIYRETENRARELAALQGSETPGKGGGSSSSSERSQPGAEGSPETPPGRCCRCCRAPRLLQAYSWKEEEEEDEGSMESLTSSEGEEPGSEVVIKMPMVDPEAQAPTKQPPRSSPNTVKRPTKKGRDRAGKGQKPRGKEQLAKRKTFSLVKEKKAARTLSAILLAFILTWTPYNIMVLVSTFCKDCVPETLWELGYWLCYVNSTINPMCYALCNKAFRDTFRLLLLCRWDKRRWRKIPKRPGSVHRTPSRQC
Procedure, shortened: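 Compounds were tested at 15 concentrations in three independent runs. Dye-loaded CHRM1-CHO cells were exposed 5 min at room temperature before stimulation by acetylcholine added at 50nM. Intracellular calcium was read kinetically on FDSS for 3 min.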

[14] = target: Muscarinic acetylcholine receptor M1 (Homo sapiens) (UniProt P11229); test: Cholinergic receptor muscarinic 1 (CHRM1) small molecule agonists, cell-based qHTS assay (AID 1963589); also: nearly all actives have a fitted effect of over 35% in size
Procedure, shortened: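 Agonist-mode calcium-flux screen: compounds at 15 concentrations, three independent runs, were pin-transferred onto dye-loaded human CHRM1-CHO cells. Fluorescence was then recorded kinetically every second over minutes.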

[15] = cAMP Responsive Elements (CRE) small molecule agonists, cell-based qHTS assay (AID 1963590)
Procedure, shortened: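 Agonist mode: compound added to CRE-bla HEK 293T cells (2,000/well, 18 h after plating) for 3 h at 37 C/5% CO2. Reporter activity detected via FRET beta-lactamase substrate, 2 h room-temperature loading.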

[16] = cAMP Responsive Elements (CRE) small molecule antagonists, cell-based qHTS assay (AID 1963591; active = well fitted inhibition curve with a large enough effect in the signal ratio in the repeat runs, not every such curve was filed as active; the % refers to the signal ratio)
Procedure, shortened: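 Antagonist mode: compounds are added alongside the adenylyl cyclase activator NKH477 (0.25 uM final) to CRE-bla HEK293T cells for 3 h. LiveBLAzer FRET substrate, 2 h at room temperature, reports bla expression.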

[17] = target: Beta-2 adrenergic receptor (Homo sapiens) (UniProt P07550); test: Adrenergic beta2 receptor (ADRB2) small molecule antagonists, cell-based qHTS assay (AID 1963592); also: nearly all actives have a fitted effect of over 50% in size; also: potency is read from the fitted curve at half-maximal effect
Chain of Beta-2 adrenergic receptor (Homo sapiens) (P07550 whole entry, looked up): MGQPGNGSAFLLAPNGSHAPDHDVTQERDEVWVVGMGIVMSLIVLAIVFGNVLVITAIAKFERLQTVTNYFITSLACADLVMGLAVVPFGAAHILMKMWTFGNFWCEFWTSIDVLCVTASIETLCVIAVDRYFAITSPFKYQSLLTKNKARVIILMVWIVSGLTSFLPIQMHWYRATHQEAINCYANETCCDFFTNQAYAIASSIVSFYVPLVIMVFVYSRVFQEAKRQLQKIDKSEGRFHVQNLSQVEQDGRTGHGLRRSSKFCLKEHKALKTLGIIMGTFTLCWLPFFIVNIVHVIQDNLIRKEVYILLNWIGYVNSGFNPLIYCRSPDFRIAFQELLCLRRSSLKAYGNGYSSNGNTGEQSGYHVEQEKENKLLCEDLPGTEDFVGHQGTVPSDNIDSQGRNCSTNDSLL
Procedure, shortened: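 Assay format: CHO-ADRB2 cells, 18-20hr seeding at 37C/5% CO2, then compound plus 1nM isoproterenol agonist mix for 0.5hr RT. Homogeneous time-resolved fluorescence cAMP detection after 1hr, expressed as 665/615 nm ratio.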

[18] = target: Beta-2 adrenergic receptor (Homo sapiens) (UniProt P07550); test: Adrenergic beta2 receptor (ADRB2) small molecule agonists, cell-based qHTS assay (AID 1963593);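 also: CHO cells stably overexpressing human ADRB2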
Procedure, shortened: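 CHO cells stably over-expressing ADRB2 were plated overnight at 37C, then dosed with compounds plus a stimulation mix containing 100uM IBMX and 25uM Ro-20-1724 for 0.5hr at room temperature. cAMP was measured by HTRF competition, 1hr.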

[19] = target: D(2) dopamine receptor (Homo sapiens) (UniProt P14416); test: Dopamine D2 receptor (DRD2) small molecule agonists, cell-based qHTS assay (AID 1963594); also: nearly all actives have a fitted effect of over 35% in size
Chain of D(2) dopamine receptor (Homo sapiens) (P14416 whole entry, looked up): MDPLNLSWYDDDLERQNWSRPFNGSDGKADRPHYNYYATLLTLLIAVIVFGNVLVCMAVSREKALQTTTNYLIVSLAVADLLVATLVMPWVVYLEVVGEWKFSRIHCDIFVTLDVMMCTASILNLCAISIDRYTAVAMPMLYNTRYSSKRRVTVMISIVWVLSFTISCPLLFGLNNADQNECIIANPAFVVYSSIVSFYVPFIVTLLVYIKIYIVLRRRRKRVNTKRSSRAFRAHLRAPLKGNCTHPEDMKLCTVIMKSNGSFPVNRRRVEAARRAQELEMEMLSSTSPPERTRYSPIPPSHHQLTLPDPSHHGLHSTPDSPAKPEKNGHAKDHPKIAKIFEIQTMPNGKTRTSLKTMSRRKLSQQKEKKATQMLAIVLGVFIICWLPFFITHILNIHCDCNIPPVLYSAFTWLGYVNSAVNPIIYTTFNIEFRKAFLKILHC
Procedure, shortened: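 cAMP accumulation in DRD2-HEK293 cells measured by HTRF after 1 h detection; compounds added 10 min before NKH477 (200nM […]) forskolin-analogue stimulation, 30 min at room temperature, with Ro20-1724 present at 0.1 mM final.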

[20] = target: D(2) dopamine receptor (Homo sapiens) (UniProt P14416); test: Dopamine D2 receptor (DRD2) small molecule antagonists, cell-based qHTS assay (AID 1963595; active = well fitted inhibition curve with a large enough effect in the signal ratio in the repeat runs, with a control signal flat; the % refers to the signal ratio; also: potency is read from the fitted curve at half-maximal effect)
Procedure, shortened: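 Antagonism was scored as restored cAMP in HEK293-DRD2 cells. These cells were stimulated with 200 nM NKH477 and 12 nM quinpirole for 30 min at room temperature, in the presence of 0.1 mM Ro20-1724.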

Measured: Potency

c1ccc2cc3c4ccccc4c4ccccc4c3cc2c1
active: [2] 24.4 µM
inactive: all other assays above

C#CC(O)CCC (configuration not stated)
not listed: [16]
inactive: all other assays above

CC(=O)Oc1cccc(O)c1
not listed: [18]
inactive: all other assays above

CC(=O)N[C@@H](Cc1ccc(O)cc1)C(=O)O
not listed: [14]
inactive: all other assays above

c1cnccn1
not listed: [18]
inactive: all other assays above

COCCOCCOCCOCCOC
inactive: all assays above

FC(F)(F)c1ccccc1
not listed: [18]
inactive: all other assays above

O=C(Nc1ccc(Cl)cc1)Nc1ccc(Cl)c(Cl)c1
21.6 µM (active) and inactive: [2]
48.6 µM (active) and inactive: [20]
active: [17] 68.2 µM and 54.5 µM
not listed: [15] | [18]
inactive: all other assays above

COC(CC(C)CCCC(C)(C)O)OC (configuration not stated)
not listed: [14] | [18]
inactive: all other assays above

CN(C)CCCNCCCN
not listed: [18]
inactive: all other assays above

C[C@@H](O)[C@H]1C(=O)N2C(C(=O)O)=C([C@H]3CCCO3)S[C@H]12
inactive: all assays above

CCCCC(CC)CCC(CC(C)C)OS(=O)(=O)O (configuration not stated)
not listed: [18]
inactive: all other assays above

Nc1ccc2c(S(=O)(=O)O)cccc2c1S(=O)(=O)O
not listed: [16]
inactive: all other assays above

NCC1(Cc2noc(=O)[nH]2)CCCCC1
not listed: [17]
inactive: all other assays above

CC(C)(C)OC(=O)c1cccc(N)c1
inactive: all assays above
